Bioassay records deposited in PubChem by The Scripps Research Institute Molecular Screening Center.
MITF primary: inhibitors of human MITF | hit rate 0.91% among 650,000 | inhibition, % at 2.6 µM | AlphaScreen MITF homodimerization, bead proximity signal; in the data active = inhibition above about 50%
Target sequence (O75030 whole entry, looked up): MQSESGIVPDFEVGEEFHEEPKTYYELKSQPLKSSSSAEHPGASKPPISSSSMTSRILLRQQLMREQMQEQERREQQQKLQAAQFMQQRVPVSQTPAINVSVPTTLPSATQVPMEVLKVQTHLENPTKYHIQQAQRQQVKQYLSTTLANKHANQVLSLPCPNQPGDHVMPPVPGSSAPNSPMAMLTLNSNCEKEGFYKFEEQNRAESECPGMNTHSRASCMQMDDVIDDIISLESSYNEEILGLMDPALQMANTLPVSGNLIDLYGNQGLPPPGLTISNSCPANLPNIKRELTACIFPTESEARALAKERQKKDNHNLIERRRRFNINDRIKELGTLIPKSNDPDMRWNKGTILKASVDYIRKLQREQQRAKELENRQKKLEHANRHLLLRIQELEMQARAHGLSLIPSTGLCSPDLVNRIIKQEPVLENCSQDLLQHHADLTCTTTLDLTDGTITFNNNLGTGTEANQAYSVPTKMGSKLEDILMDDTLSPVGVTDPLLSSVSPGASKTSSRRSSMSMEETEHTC
FBW7 act: human FBW7 E3 ligase activation, primary screen. Q969H0. AlphaScreen FBW7–phospho-cyclin E peptide binding, activator screen. normalized activity (activation), % at 26.1 µM. hit rate 0.13% among 650,000. AID 1259310; in the data active = normalized activity above about 1.9%;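 also: purified mutant Fbw7 with reduced substrate affinity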
GPR151 activ: activators of human GPR151; PathHunter beta-arrestin GPR151 cells, luminescence; activation, % at 11.2 µM; hit rate 1% among 650,000; Q8TDV0; in the data active = activation above about 4.9%
TEAD-YAP inh: TEAD-YAP interaction inhibition | AID 1259422 | HEK-TIYL cells, TEAD-Gal4/YAP UAS-luciferase luminescence | inhibition, % at 9.12 µM | hit rate 1.4% among 640,000; in the data active = inhibition above about 32%
Large screens that a line does not name were inactive; ! = not confirmed by another sample. Compounds with a hit are over-represented: about 3.5% of the library has one in this group of screens.

COc1ccc(-c2cncc3ccc(C(=O)NCc4ccncc4)nc23)cc1	TEAD-YAP inh 77
O=C(Nc1nnc(-c2ccc(F)cc2)o1)c1cccc(C(F)(F)F)c1	TEAD-YAP inh 69.4
COc1cccc(Nc2nc(-c3cc(OC)c(OC)c(OC)c3)nc3ccccc23)c1	TEAD-YAP inh 37.2
Cc1ccc(C2CC(C(F)(F)F)n3nc(C(=O)Nc4sc5c(c4C#N)CCCC5)c(Cl)c3N2)cc1 (stereo unspecified)	none
N#CC(c1ccccc1)N1C(=O)c2ccccc2C1=O (stereo unspecified)	none
COC(=O)C1CCN(Cc2ccc3c(c2)CN(C(=O)C2=NN(C)C(=O)CC2)CCO3)CC1	none
O=C(Nc1ccc(N2CCOCC2)cc1)c1cc([N+](=O)[O-])ccc1Cl	TEAD-YAP inh 35
Cc1cc(CN2CCC(Oc3ccc(C(=O)NCc4ccncc4)cc3)CC2)oc1C	TEAD-YAP inh 32.6
CCc1ccc2[nH]c3nc(N/N=C/c4ccc(O)cc4)nnc3c2c1	none
COc1cccc(C(=O)Nc2ccc(Nc3cc(-n4cccn4)ncn3)cc2)c1	TEAD-YAP inh 68
COc1cc(C(=O)/C=C/c2ccc(F)cc2)ccc1O	TEAD-YAP inh 66.3
COc1cccc(NC(=O)Cn2c(C)cc(=O)c3cccc(OC)c32)c1	TEAD-YAP inh 49
CCCN1C(=O)C(O)(CC(=O)c2ccc(OC)c(OC)c2)c2cc(Br)ccc21 (stereo unspecified)	none
Nc1cccc(-c2nc(NCCc3ccc(O)cc3)c3ncn(-c4ccccc4)c3n2)c1	TEAD-YAP inh 38
COc1cccc(/C=N/NC(=O)C(=O)N2CCCCC2)c1O	none
Cc1ccc2[nH]c(=O)c(CN(CC3COCCO3)C(=O)Nc3ccccc3Cl)cc2c1 (stereo unspecified)	TEAD-YAP inh 37
CCCCNC(=O)c1cc(C2CC2)on1	none
CC(Nc1ncnc2ccc(Br)cc12)c1ccccc1 (stereo unspecified)	TEAD-YAP inh 33.6
COc1ccccc1C(NC(=O)Cc1ccccc1)c1c(O)ccc2ccccc12 (stereo unspecified)	none
CC1=C(C(=O)OC(C)C)C(c2cccs2)C2=C(CC(c3cccs3)CC2=O)N1 (stereo unspecified)	TEAD-YAP inh 37
CC(C)OC(=O)c1c(NC(=O)c2cc3nc(-c4ccc(Cl)cc4)cc(C(F)(F)F)n3n2)sc2c1CCCC2	none
COc1ccc(-c2nc(Nc3cc(OC)c(OC)c(OC)c3)c3[nH]cnc3n2)cn1	TEAD-YAP inh 57
C/C=C/C(=O)Oc1ccccc1/C=C1/N=C(c2ccc(Cl)cc2)OC1=O	TEAD-YAP inh 36.4
O=C(CSc1nnc(-c2ccco2)c(-c2ccco2)n1)Nc1cccc(C(=O)O)c1	none
CCN(CC)S(=O)(=O)c1ccc(N/N=C/c2ccccc2[N+](=O)[O-])nc1	none
c1ccc(-n2cnc3c(Nc4ccc5c(c4)OCO5)nc(Nc4ccc(-n5ccnc5)cc4)nc32)cc1	TEAD-YAP inh 43
COc1ccccc1C(=O)Nc1nc2ccccc2s1	TEAD-YAP inh 95.0
COc1ccc(Nc2nccc(OC)n2)cc1	none
Cc1nc2cc(C(=O)NCC3CCCO3)ccc2n1-c1ccc(F)cc1F (stereo unspecified)	none
COc1ccccc1/C=N/NC(=S)Nc1ccccc1OC	TEAD-YAP inh 46
Oc1c(C(c2ccccc2Cl)N2CCOCC2)ccc2cccnc12 (stereo unspecified)	MITF primary 62.1, TEAD-YAP inh 84.2
COC(=O)c1cccc(NC(=O)c2ccccc2Cl)c1C	none
CC(C)(C)NC(=O)C(Cc1ccccc1)n1cccc1 (stereo unspecified)	none
Cc1ccc(C2=N/C(=C\c3ccccc3OC(=O)c3ccc(Br)cc3)C(=O)O2)cc1	TEAD-YAP inh 37
O=[N+]([O-])c1cccc(S(=O)(=O)c2ccc(SCCO)c([N+](=O)[O-])c2)c1	none
OCC1CCCCN1Cc1cc(Cl)c2cccnc2c1O (stereo unspecified) (tested in a mixture with another compound)	MITF primary 66, TEAD-YAP inh 76
Cc1ccc2sc(-c3ccc(NC(=O)/C=C\C(=O)O)cc3)nc2c1	TEAD-YAP inh 90.1
Cc1ccc(-n2nc(C)c(NC(=O)CCl)c2C)cc1C	TEAD-YAP inh 45
CCN(CC)c1ccc2cc(C(=O)Nc3ccc(C)cc3)c(=O)oc2c1	none
O=C(Nc1ccccc1-c1nc2ccccc2[nH]1)C1CC1	TEAD-YAP inh 38.2
COc1cc(OC)cc(-c2nc(-c3ccccn3)no2)c1	none
O=C(O)C(Cc1ccccc1)N1C(=O)C2CCCCC2C1=O (stereo unspecified)	FBW7 act 2.6
Cc1cc(C)c(NC(=O)C2CCN(c3nccs3)CC2)c(C)c1	none
CCOC(=O)c1ccccc1NC(=O)c1sc(N)c(C(=O)OCC)c1C	TEAD-YAP inh 54.3
N#CCOc1ccccc1/C=N/n1nnnc1N	FBW7 act 1.9
CCOc1cc(N2CCOCC2)c(OCC)cc1NC(=O)c1cc(Cl)c(Cl)cc1C(=O)O	MITF primary 70
Cc1ccc(N2C(=O)/C(=C\c3ccc(C(C)C)cc3)C3=C2C(=O)N(c2ccc(C)cc2)C3c2ccccc2)cc1 (stereo unspecified)	none
CNC(=O)c1ccc(Nc2cc(Nc3ccccc3C(=O)NC)c(C(F)(F)F)cn2)nc1	TEAD-YAP inh 88
CCCNc1nc(Nc2nccc3ccccc23)nc2c1ncn2-c1ccsc1	TEAD-YAP inh 65
CN(C)c1ccc(-c2ccc(OC3CCN(CCc4ccccn4)CC3)cc2)cn1	TEAD-YAP inh 52.9
CC(Oc1cccc2ccccc12)C(=O)N/N=C/c1cc([N+](=O)[O-])ccc1O (stereo unspecified)	TEAD-YAP inh 36.9
COc1cc(C(=O)/C=C/Nc2cccc(O)c2)cc(OC)c1OC	TEAD-YAP inh 38
CC(C)(C)c1ccc(C(=O)NC(CC(=O)O)c2cccc([N+](=O)[O-])c2)cc1 (stereo unspecified)	none
CCN(CC)C(=O)[C@@H]1C[C@H](NCc2cccc(C(F)(F)F)c2)CN1Cc1ccncc1	none
CCOC(=O)c1sc(NC(=O)c2ccc(C)cc2)nc1C	none
CC(NC(=O)COc1ccccc1C(N)=O)c1ccc(F)cc1 (stereo unspecified)	none
O=C(NCCc1ccccc1)c1ccc2c(c1)NC(=O)c1ccccc1S2	TEAD-YAP inh 53
CCOC(=O)c1csc2c1CCC/C2=N/OC(C)=O	TEAD-YAP inh 36
c1ccc(-n2cnc3c(Nc4ccc(N5CCOCC5)cc4)nc(Nc4ccccn4)nc32)cc1	TEAD-YAP inh 58.5
O=C(Nc1nc2ccccc2s1)c1cccc(Cl)c1Cl	none
Cc1cc(C(=O)NN=C2C3CC4CC(C3)CC2C4)c2ccccc2n1	TEAD-YAP inh 47
Cc1csc2nc(-c3ccc(NS(=O)(=O)c4cccnc4)cc3)cn12	TEAD-YAP inh 35.7
Cc1ccc(S(=O)(=O)N(C)c2nc3ccccc3nc2N2CCCN(C)CC2)cc1	none
Nc1ccccc1-c1nc2ccccc2c(=O)o1	FBW7 act 2.4
Cc1ccc(NC2=NC(=S)N(c3ccccc3)C23CCC(C(C)(C)C)CC3)cc1 (stereo unspecified)	none
CC1(C)C(CNC(N)=O)CC1CNC(N)=O (stereo unspecified)	none
O=C(O)CCCC(=O)Nc1ccc(Oc2ccc(Cl)cc2)cc1	none
COc1ccc(CCNc2nc(-c3ccc(C(=O)N4CCN(C)CC4)cc3)nc3c2ncn3-c2ccccc2)cc1	TEAD-YAP inh 41
